From PubChem BioAssay
In the library only some 19% were active in any assay of this set; here they are far more common.
Pf growth 48h – Primary qHTS for delayed death inhibitors of the malarial parasite plastid, 48 hour incubation. P. falciparum luciferase growth in erythrocytes, 48 h. 310,000 compounds, 5.9% hits. Potency, µM (series often up to 28.7 µM), inactives show at the highest dose activity change, negative = inhibition, usual class: inhibitors; further: potency means the concentration at half of the fitted maximal effect; on the % scale 0 is the no-effect control and ±100 the full control effect
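Erythrocytes infected with P. falciparum carrying an integrated firefly luciferase reporter (2% hematocrit, 0.1% parasitemia final) were exposed to compounds in RPMI 1640 with 0.5% Albumax at 37 C, 5% CO2. Growth inhibition was scored as reduced luminescence.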
Cycloheximide cs – Cycloheximide Counterscreen for Small Molecule Inhibitors of Shiga Toxin | max response, % | cell reporter, cycloheximide protein synthesis inhibition counterscreen | AID 2314, 2010 | 300,000 compounds, 12% hits; in the data active means max response mostly above about 13%, no sharp cut-off; inactive means mostly below about 14%; further: read at 38.3 µM for the half of the compounds with a filed dose; 0% is about no effect
Shiga toxin inh – A qHTS for Small Molecule Inhibitors of Shiga Toxin. inhibition, % at 38.7 µM. Vero cells, Shiga toxin protein synthesis inhibition reporter. 290,000 compounds, 9.2% hits; in the data active means inhibition mostly above about 28%, no sharp cut-off; inactive means mostly below about 43%; further: 0% is about no effect
AMA1 RON2 block – qHTS for Inhibitors of AMA1-RON; Towards Development of Antimalarial Drug Lead: Primary Screen; Plasmodium falciparum AMA1 (3D7) - RON2 peptide interaction; AlphaScreen AMA1-biotinylated RON2 peptide binding; Potency, µM (doses to about 58.2 µM), for inactives: top-dose activity change, negative = inhibition, hits mostly inhibitors; 360,000 compounds, 0.2% hits; AID 720542, 2013;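 further: potency means the concentration at half of the fitted maximal effect; 0% = vehicle wells and -100% = peptide control; nearly all actives have a fitted effect of over 45% in size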
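AMA1 (3D7) with his tag at 25 nM final met compounds first, then biotinylated RON2 peptide at 25 nM; detection used donor plus acceptor beads, 10 µg/mL apiece, read by AlphaScreen after 30 min at room temperature.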
SARS PLpro yeast – qHTS of Yeast-based Assay for SARS-CoV PLP; S. cerevisiae expressing SARS-CoV PLpro, growth rescue; Potency, µM (highest dose often 32.9 µM), without a hit: top-dose activity, positive = growth rescue, actives largely listed as activators; 330,000 compounds, 0.19% hits; AID 485353, 2010; calls by dose curve; further: potency means the concentration at half of the fitted maximal effect; 0% is about no effect; nearly all actives have a fitted effect of over 55% in size
Pf growth 96h – Primary qHTS for delayed death inhibitors of the malarial parasite plastid, 96 hour incubation | P. falciparum luciferase reporter growth, 96 h | Potency, µM (top dose mostly 28.7 µM), for the others: at the highest dose activity change, negative = inhibition, actives largely listed as inhibitors | 320,000 compounds, 6.9% hits; further: potency means the concentration at half of the fitted maximal effect; on the % scale 0 is the no-effect control and ±100 the full control effect
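Delayed-death screen, second-generation endpoint: infected erythrocytes, 2% hematocrit, 0.05% parasitemia final; 96 hours at 37 C, 5% CO2; luciferase detection reagent; luminescence decrease equals reduced growth.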
Starred values were filed as active, the others as inactive; ? = inconclusive; / = no result shown; [ ] = dose if it differs, or a comment. Unless noted, the call rests on the fitted dose curve; in most records, active means well fitted curve in the direction sought with a large enough effect; inconclusive means small, poorly fitted or top-dose-only effect, or another doubt; inactive means no such curve, though single readings can be large; an effect the other way counts as inactive or inconclusive.

SMILES | Pf growth 48h | Cycloheximide cs | Shiga toxin inh | AMA1 RON2 block | SARS PLpro yeast | Pf growth 96h
COc1cc(C=C2C(=O)c3ccccc3C2=O)ccc1O | 33% | 28* | 78* | 1% | -1% | 5%
COc1ccc(CCN(C)Cc2ccc(F)cc2F)cc1OC | / | 9 | -9 | -8% | 3% | 28%
Cc1ccc(C)c(NC(=O)CN(C)C(=O)c2ccccc2OCc2c(C)noc2C)c1 | ? | / | / | -2% | 1% | ?
O=C(CSc1ncnc2c1oc1ccccc12)N1CCN(c2ccccc2)CC1 | / | / | / | -10% | / | /
CC(C)C(=O)N1CCCC1(C)C(=O)Nc1cccc(Oc2ccccc2)c1 (stereo not drawn) | / | / | / | -5% | / | /
COc1ccc(C2C(C(=O)c3ccco3)=C(O)C(=O)N2CC2CCCO2)cc1OC (stereo not drawn) | 5% | -2 | -6 | 5% | -1% | 14%
COc1cc(/C=N/NC(=O)c2ccccc2O)ccc1OCC(=O)Nc1ccccc1 | ? | 15* | 19 | -3% | 1% | -23%
O=C(NC1CC1)C1=C[C@H](c2ccc(C(F)(F)F)cc2)C[C@H](OCc2ccc(CO)cc2)O1 | ? | 24* | 28* | -9% | -2% | ?
COc1ccc(-n2nc(C(=O)NCC(=O)NCc3ccc(F)cc3)c3ccccc3c2=O)cc1 | ? | 7 | -6 | -18% | 2% | 6.6µM*
CCOC(=O)N1CCN(C(=O)CSc2nnc(C3COc4ccccc4O3)o2)CC1 (stereo not drawn) | / | 1 | -7 | -1% | -5% | ?
O=C(CSc1ccc(-c2ccccn2)nn1)c1ccc(F)cc1 | 34% | 33* | 51* | 9% | -17% | -7%
Cc1ccc(NC(=O)CN(C)C(=O)CSc2nc3ccccc3o2)cc1 | 55% | 6 | 3 | 3% | -6% | 2%
CCOC(=O)c1c(NC(=O)CN2C(=O)NC3(CCCCC3C)C2=O)sc(C)c1C (stereo not drawn) | -20% | -3 | -3 | -15% | 4% | ?
O=C(Nc1cccc(NC(=O)c2ccccc2Cl)c1)c1cccs1 | 16% | 1 | 11 | 9% | -5% | -9%
O=C(Cn1nnc(-c2ccc([N+](=O)[O-])cc2)n1)NNC(=O)c1ccccc1 | 13% | 11 | -10 | 59% | -2% | -19%
CC(=O)NC(=S)Nc1ccccc1C(=O)NC1CCCCC1 | -30% | -5 | 18 | 9% | -3% | 8.3µM*
CCCn1c2c(c(=N)c3c1CCC3)CCCC2 | 0.37µM* | -3 | -4 | 23%[11.6 µM] | -16% | 0.12µM*
COc1ccc(C(c2nnnn2CCc2ccccc2)N2CCN(C3CCCC3)CC2)cc1OC (stereo not drawn) | -19% | -15 | -19 | -13% | 2% | 0.59µM*
Cc1ccccc1C(=O)N1CCN(S(=O)(=O)c2ccccc2)CC1 | -1% | -1 | -4 | 3% | -3% | 13µM*
COCCC(=O)N1CCC(Oc2ccc(C(=O)N(C)Cc3cc(C)no3)cc2)CC1 | 3% | -3 | 1 | 1% | -3% | -23%
COc1ccc(O)c(C2NC(CC(C)C)(C(=O)O)C3C(=O)N(Cc4ccccc4)C(=O)C23)c1 (stereo not drawn) | 23% | 8.5* | -7 | 74% | -4% | 89%
O=C(NC1CCCCC1)C(c1ccc2ncccc2c1)N(Cc1ccccc1)C(=O)c1ccc2c(c1)OCCO2 (stereo not drawn) | 13µM* | 10 | -5 | -5% | -3% | 10µM*
CCCc1nc2c(c(=O)c3ccccc3n2C)c(=O)n1-c1ccc(F)cc1 | ? | -2 | 15 | -2% | 0% | ?
COc1cc(/C=C2\CCC(C3CCCC3)C2=O)ccc1OC(C)C (stereo not drawn) | 2.1µM* | -3 | 5 | 9% | -1% | ?
O=C(Nc1cccc(-c2cn3ccccc3n2)c1)c1cccc(Cl)c1 | ? | 10 | -10 | -11% | -20% | ?
COc1cccc(NC(=O)N2CCN(c3cccc(C)c3)C(C)C2)c1 (stereo not drawn) | -4% | 34* | 50* | -12% | -14% | 3%
O=C(CSc1ccc(-c2ccccc2)nn1)Nc1ccc2c(c1)OCCO2 | 79% | 79* | 74* | -25% | -30% | 98%
CCN(C(=O)C1CCCN(c2ncnc3onc(-c4ccc(F)cc4)c23)C1)c1ccccc1 (stereo not drawn) | / | -4 | -15 | / | / | /
